Source: PubChem (several laboratories)
Mtb bLac sens = beta-lactam sensitization of Mtb H37Rv; inhibition, % at 25 µM; actives 0.27% (n = 330,000); AID 434955; M. tuberculosis H37Rv growth with meropenem, percent inhibition; call rule not given here;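 also: growth measured after seven days incubation then overnight dye step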
GDH-TPI counter = inhibits GDH-TPI coupling enzymes, artifact for Mtb FBA screen; actives 1.2% (n = 360,000); inhibition, % at 4.8 µM; GDH-TPI coupled enzyme counterscreen, NADH absorbance
CCHF vOTU inh = blocks the CCHF virus ovarian tumor domain protease; CCHFV vOTU protease, Pep-AMC fluorescence; inhibition, % at 11.5 µM; actives 0.55% (n = 370,000)
FBA Mtb inh = inhibits M. tuberculosis FBA enzyme; P9WQA3; purified M. tuberculosis FBA, fluorescence read-out; inhibition, % at 1 µM; actives 2.3% (n = 360,000); AID 588726; in the data active = inhibition above about 27%
RecA splice inh = inhibitors of M. tuberculosis RecA intein splicing. P9WHJ3. cell-free RecA intein splicing, fluorescence. AID 2221. actives 0.75% (n = 290,000). inhibition, % (concentration not given with the values); in the data active = inhibition above about 30%; inconclusive = no clear call, values can overlap the other calls
Target sequence (P9WHJ3 whole entry, looked up, canonical isoform): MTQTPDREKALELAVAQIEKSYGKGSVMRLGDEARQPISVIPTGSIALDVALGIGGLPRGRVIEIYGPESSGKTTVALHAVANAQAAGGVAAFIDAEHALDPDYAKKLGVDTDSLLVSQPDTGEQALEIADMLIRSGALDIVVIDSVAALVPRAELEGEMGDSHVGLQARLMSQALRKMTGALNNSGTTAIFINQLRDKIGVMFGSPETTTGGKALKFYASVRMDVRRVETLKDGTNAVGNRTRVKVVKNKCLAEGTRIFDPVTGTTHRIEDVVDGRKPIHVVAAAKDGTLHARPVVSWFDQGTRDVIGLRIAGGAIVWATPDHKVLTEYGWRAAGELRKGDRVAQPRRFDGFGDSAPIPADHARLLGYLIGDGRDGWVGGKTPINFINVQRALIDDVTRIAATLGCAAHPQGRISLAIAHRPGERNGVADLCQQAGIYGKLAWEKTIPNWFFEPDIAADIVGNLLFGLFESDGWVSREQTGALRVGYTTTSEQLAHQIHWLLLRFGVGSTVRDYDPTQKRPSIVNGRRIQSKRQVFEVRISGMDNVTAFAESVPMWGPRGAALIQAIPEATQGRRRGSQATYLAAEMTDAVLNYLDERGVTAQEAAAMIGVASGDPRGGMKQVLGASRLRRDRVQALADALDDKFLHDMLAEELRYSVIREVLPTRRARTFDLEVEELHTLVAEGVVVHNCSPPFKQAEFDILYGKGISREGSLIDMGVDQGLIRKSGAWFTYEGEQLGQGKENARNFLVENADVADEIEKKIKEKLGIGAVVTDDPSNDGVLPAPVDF
Of the large screens only hits and unclear results are named; the others gave an inactive call. Hits are enriched below; roughly 4.2% of the tested compounds scored in any of these assays. Rule as the data show it, unless noted: active = inhibition above about 30%; inactive = the rest.

COC(=O)C1=CN(Cc2ccccc2)C=C(C(=O)OC)C1c1ccc(OC)c(OC)c1	none (no result: RecA splice inh)
O=C(Nc1ccc(C(=O)O)cc1)/C(=C\c1ccco1)NC(=O)c1ccco1	none
CCOC(=O)c1oc2nc(C(C)C)c3c(c2c1N)CC(C)(C)OC3	FBA Mtb inh 149 (no result: Mtb bLac sens, RecA splice inh)
O=C(NCCc1ccc(F)cc1)c1ccc(Sc2ccccc2Cl)c([N+](=O)[O-])c1	none (no result: Mtb bLac sens, GDH-TPI counter, FBA Mtb inh, RecA splice inh)
N#Cc1ccc(NC(=O)OC2CC3CC2[C@H]2CCCCN2[C@H]3Cc2ccccc2)cc1 (some centres not stated)	none (no result: Mtb bLac sens, GDH-TPI counter, FBA Mtb inh, RecA splice inh)
COc1ccc(Cc2nnc(NC(=O)C(C)C)s2)cc1	none
Cc1cc(CN2CCN(c3ncc(Cc4ccccc4)cn3)CC2)cc(C)c1O	none (no result: Mtb bLac sens, GDH-TPI counter, FBA Mtb inh, RecA splice inh)
COc1ccc(C2Nc3ccccc3C(=O)N2c2ccccc2)cc1Cn1cc([N+](=O)[O-])cn1 (configuration not stated)	none
CSCC[C@H](NC(=O)CCn1nnc2ccccc2c1=O)C(=O)O	none
COC(=O)[C@]12C[C@H](CC(=O)N3CCN(C(=O)c4ccco4)CC3)C(=O)N(CCc3ccc(OC)c(OC)c3)C1=C[C@H](COCc1ccccc1)O[C@@H]2C	none (no result: Mtb bLac sens, GDH-TPI counter, FBA Mtb inh, RecA splice inh)
COc1cc(Cn2c3ccc(NC(=O)CC(C)(C)C)cc3c(=O)n2C)ccc1F	FBA Mtb inh 178 (no result: Mtb bLac sens, RecA splice inh)
Cc1ccc(S(=O)(=O)c2cc3c(=O)n4ccccc4nc3n(CCCN3CCOCC3)c2=N)cc1C	FBA Mtb inh 128.1
Cc1cc(=O)oc2cc(NC(=O)CC3(CC(=O)O)CCCC3)ccc12	FBA Mtb inh active
COc1ccc2c(c1)CCC1(C)CC(=O)C(Br)=C21 (configuration not stated)	GDH-TPI counter 42, FBA Mtb inh active (no result: Mtb bLac sens, RecA splice inh)
O=C(Nc1cccc(C(F)(F)F)c1)/C(=C\c1ccco1)NC(=O)c1cccs1	Mtb bLac sens inconclusive, GDH-TPI counter 35
Cn1c(O)c(/C=N/c2ncccn2)c(=O)n(C)c1=O	GDH-TPI counter 32 (no result: Mtb bLac sens)
CCOC(=O)c1c(C)oc2c1c(CN1CCN(CCO)CC1)c(O)c1ccccc12	none (no result: Mtb bLac sens, RecA splice inh)
Cn1c2ccccc2c2cc(/C=N/NC(=O)c3ccccc3F)ccc21	GDH-TPI counter 47
Oc1ccc(/C=N/Nc2nccnc2Cl)cc1	none
CCCCCCCCN1C(=O)[C@@H](CC(=O)NCCCN2CCCC2=O)C[C@@]2(C(=O)OC)C1=C[C@H](C1CCCC1)O[C@@H]2C	none (no result: Mtb bLac sens, GDH-TPI counter, FBA Mtb inh, RecA splice inh)
O=C(OCc1cn(Cc2ccccc2)nn1)N1CCOCC1	none (no result: Mtb bLac sens, GDH-TPI counter, FBA Mtb inh, RecA splice inh)
CCCCCCCCC[n+]1cccc2c3ccccc3ccc21	none (no result: CCHF vOTU inh)
COc1cccc(C(=O)N=c2sc3c(C)ccc(OC)c3n2C)c1	none
Cc1cc2nc(-c3ccc(NC(=O)C(C)C)cc3)oc2cc1C	FBA Mtb inh 138
O=C(N/N=C/c1c(O)n(Cc2ccco2)c(=O)[nH]c1=O)c1ccccc1	none
CCCC[C@@H]1C(=O)N2N=Cc3ccccc3[C@H]2N2N=Cc3ccccc3[C@@H]12	none (no result: Mtb bLac sens, GDH-TPI counter, FBA Mtb inh, RecA splice inh)
O=C(NCC1CCCO1)c1cc(-c2ccncc2)nc2ccccc12 (configuration not stated)	none (no result: Mtb bLac sens, RecA splice inh)
NS(=O)(=O)c1ccc(NC(=O)COC(=O)/C(=C/c2cccs2)c2cccs2)cc1	GDH-TPI counter 42
COc1ccc(C(=O)N2N=C(c3ccc(NS(C)(=O)=O)cc3)CC2c2cccs2)cc1 (configuration not stated)	none
O=C1/C(=C/c2cccnc2)Oc2cc(OS(=O)(=O)c3ccccc3)ccc21	GDH-TPI counter 46 (no result: CCHF vOTU inh)
O=C(Nc1c(-c2ccc(F)c(F)c2)nc2ncccn12)C1CC1	none (no result: Mtb bLac sens, GDH-TPI counter, FBA Mtb inh, RecA splice inh)
COc1ccc(NC2=NC(=S)N(c3ccccc3C)C23CCCCC3)cc1	none
Cc1nc(Cl)cc(N/N=C/c2ccc(O)cc2)n1	GDH-TPI counter 35
Cc1cc(O)c2c(C)c(CC(=O)N3CCN(C(=O)C4COc5ccccc5O4)CC3)c(=O)oc2c1 (configuration not stated)	none
CCc1ccc2c(CN3CCN(S(=O)(=O)c4ccc5c(c4)OCCO5)CC3)cc(=O)oc2c1	none
Cc1c(C(=O)/C=C/N(C)C)nnn1-c1ccc(Cl)cc1Cl	GDH-TPI counter 32.7
Cc1oc2c(CN3CCCCC3)c(O)ccc2c(=O)c1-c1ccc(Cl)cc1	FBA Mtb inh 113
COc1cc(C#Cc2c(C=O)n(C)c3ccccc23)cc(OC)c1	none (no result: RecA splice inh)
CSc1ccc(C(c2c(C(=O)O)[nH]c3ccccc23)c2c(C(=O)O)[nH]c3ccccc23)cc1	none
COCCN1C=C(C(=O)OC)C(c2cc(Br)c(OC)c(OC)c2)C(C(=O)OC)=C1	FBA Mtb inh active
O=C(Nc1ccc2nc(-c3ccc(Br)o3)[nH]c2c1)c1cccs1	GDH-TPI counter 32.5
Cc1ccc(NC(=O)/C(=C\c2ccc3c(c2)OCO3)NC(=O)c2ccco2)cc1	GDH-TPI counter 40
COc1cccc(N(C)C(=O)[C@@H](C2CC2)[C@@H](O)c2ccc(C(C)=O)cc2)c1	none (no result: Mtb bLac sens, GDH-TPI counter, FBA Mtb inh, RecA splice inh)
Cc1cc2cc3c(cc2nc1SCC(=O)N1CCCC1)OCCO3	none (no result: Mtb bLac sens)
Nc1c(S(=O)(=O)c2ccccc2)c2nc3ccccc3nc2n1C1CC1	none
CCOC(=O)c1cnc2c3c(noc13)CCC2	none (no result: Mtb bLac sens, GDH-TPI counter, FBA Mtb inh, RecA splice inh)
COCCNc1oc(-c2ccccc2Cl)nc1C#N	none
CC(=O)N=c1c(C#N)cc2c(=O)n3cccc(C)c3nc2n1CCCOC(C)C	FBA Mtb inh active
Cc1nn(C)c(C)c1-c1c(C#N)c(N)nc2c1CCCCCC2	FBA Mtb inh 46
Cc1cccc(N=Cc2c(O)n(C)c(=O)n(C)c2=O)c1	GDH-TPI counter 36
CC1CCN(Cc2cc(=O)oc3cc(O)c(Cl)cc23)CC1	FBA Mtb inh active
Cn1cc(Br)c(C(=O)N/N=C/c2cc3ccccc3nc2Cl)n1	GDH-TPI counter 31
CCOC(=O)c1c(NC(=O)/C=C\C(=O)O)sc(C)c1-c1ccccc1	RecA splice inh 56
CCOc1ccc(/C=N/Nc2cc(N3CCOCC3)nc(C)n2)c(O)c1	GDH-TPI counter 34
CCc1cc2c(CN3CCN(CCO)CC3)cc(=O)oc2cc1O	FBA Mtb inh 186.5
Cc1ccnc(Sc2ccc([N+](=O)[O-])cn2)n1	none
Cc1cc2cc3c(cc2nc1SCC(=O)O)OCCO3	GDH-TPI counter 33.3 (no result: RecA splice inh)
CC(C)C(=O)Nc1ccc(-c2nc3cccnc3o2)cc1	GDH-TPI counter 34.6, FBA Mtb inh active (no result: RecA splice inh)
CN1CCN(Cc2c(O)ccc3cc(-c4ccccn4)c(=O)oc23)CC1	FBA Mtb inh active (no result: RecA splice inh)
COc1ccc(-c2oc3cccnc3c2C#CC2(O)CCCCC2)cc1	GDH-TPI counter 34, FBA Mtb inh active
COc1cccc(Oc2c(C)oc3c(CN4CCOCC4)c(O)ccc3c2=O)c1	FBA Mtb inh 142 (no result: Mtb bLac sens, RecA splice inh)
COc1ccc(/C=C(\C#N)C(=O)NCc2ccccc2)cc1	GDH-TPI counter 40
CCn1c(=O)c2cc(C(=O)N(C)c3ccc(OC)cc3OC)sc2c2ccccc21	GDH-TPI counter 49.4
CC(C)C(=O)OCC(=O)Nc1ccc(N=Nc2ccccc2)cc1	none
COC(=O)c1sc(-c2cccs2)cc1NC(=O)/C=C/C(=O)O	RecA splice inh 42.1
COc1ccccc1-c1coc2c(CN3CCCCC3C)c(O)ccc2c1=O (configuration not stated)	FBA Mtb inh 134.7 (no result: RecA splice inh)
